# According to PubChem BioAssay (NCATS):
# Where “and” joins values, the source holds several entries; their conditions need not be identical. Equal entries are not always repeated. Results filed as inconclusive are left out. Calls of active or inactive are those of the source. Unless noted, how the calls were made is not given here.
# Columns and labels:
# [1] = molecular target: Glucocorticoid receptor (Homo sapiens) (UniProt P04150); assay: GR-EFC Redistribution (AID 451; calls by dose curve; further: potency means the concentration at half of the fitted maximal effect); conditions: CHO-K1 GR-EFC translocation, beta-gal luminescence, 2 h
# How it was run: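 CHO-K1 cells expressing nuclear EA and GR-ED fragments of b-gal; compounds titrated up to 46 uM final, 2 h at 37 C. GR nuclear translocation read as complemented b-gal luminescence after 1 h RT detection.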
# [2] = molecular target: Cytochrome P450 2C9 (Homo sapiens) (UniProt P11712); assay: qHTS Assay for Inhibitors and Substrates of Cytochrome P450 2C9 (AID 883; active means well fitted inhibition curve with a large enough effect; further: potency means the concentration at half of the fitted maximal effect; nearly all actives have a fitted effect of over 60% in size); conditions: recombinant CYP2C9, luciferin-H luminescence, 60 min; series mostly up to 57.1 µM
# How it was run: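 Human CYP2C9 (10nM) with Luciferin-H at 100uM (its KM) in 25mM KPO4; compound preincubated 10 min at 37C, then NADPH regeneration for 60 min at 37C. Luciferin read by luminescence after detection reagent; normalized to 57uM sulphaphenazole as full inhibition.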
# [3] = qHTS profiling of the MIPE4 collection as inhibitors of Plasmodium falciparum (3D7) proliferation (AID 743344);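 further: scaled between DMSO vehicle wells and 0.29 µM artemisinin as full inhibition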; conditions: P. falciparum 3D7 in erythrocytes, SYBR Green DNA fluorescence, 72 h; at 28.5 µM (top of the series)
# How it was run: (§1)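 Erythrocytes infected with P. falciparum (0.3% parasitemia, 2.5% hematocrit) incubated with compounds 72 h at 37 C, 5% CO2. Lysis with saponin/Triton buffer containing SYBR Green I, overnight at room temperature in the dark; DNA fluorescence (485/535 nm) normalised to 0.29 uM artemisinin and DMSO.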
# [4] = qHTS profiling of the MIPE4 collection as inhibitors of Plasmodium falciparum (DD2) proliferation (AID 743345); conditions: P. falciparum Dd2 in erythrocytes, SYBR Green DNA, 72 h; at 28.5 µM (top of the series)
# How it was run: as §1
# [5] = qHTS profiling of the MIPE4 collection as inhibitors of Plasmodium falciparum (DD2) proliferation (Rep 2) (AID 743346); conditions: P. falciparum Dd2 in erythrocytes, SYBR Green DNA, 72 h; at 28.5 µM (top of the series)
# How it was run: as §1
# [6] = qHTS profiling of the MIPE4 collection as inhibitors of Plasmodium falciparum (HB3) proliferation (AID 743347);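 further: plate controls were DMSO vehicle wells for no effect and artemisinin wells for full effect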; conditions: P. falciparum HB3 in erythrocytes, SYBR Green DNA, 72 h; at 28.5 µM (top of the series)
# How it was run: as §1
# [7] = molecular target: Androgen receptor (Homo sapiens) (UniProt P10275); assay: qHTS assay for small molecule agonists of androgen receptor signaling (AID 588515; active means well fitted curve in the direction sought with a large enough effect in the signal ratio, with a control signal flat; the % refers to the signal ratio; further: on the % scale 0 is the no-effect control and ±100 the full control effect); conditions: AR-UAS-bla HEK293, beta-lactamase ratio, agonist 16 h; stronger effect = higher value
# How it was run: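 EC50 and efficacy came from Hill fits of titrations (up to 92 uM) normalized to 30 nM R1881 as 100% and DMSO as 0%. Compound exposure was 16 h at 37 C on AR-UAS-bla HEK293 cells, with a 405/460/530 nm CCF4 fluorescence read.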
# [8] = molecular target: Androgen receptor (Homo sapiens) (UniProt P10275); assay: qHTS assay for small molecule antagonists of androgen receptor signaling (AID 588516; active means well fitted curve in the direction sought with a large enough effect in the signal ratio, with a control signal flat, not every such curve was filed as active; the % refers to the signal ratio; further: on the % scale 0 is the no-effect control and ±100 the full control effect); conditions: AR-UAS-bla HEK293, beta-lactamase ratio, antagonist mode, 16 h; series mostly up to 76.8 µM
# How it was run: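 Compounds tested in titration against 10 nM R1881 in AR-responsive bla reporter HEK 293 cells; CCF4 fluorescence (460/530 nm) after 16 h exposure gave IC50 and efficacy.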
# [9] = molecular target: Lysosomal acid glucosylceramidase (Homo sapiens) (UniProt P04062); assay: Glucocerebrosidase-p2 (AID 348; in the data active means potency below about 10 µM; further: potency means the concentration at half of the fitted maximal effect); conditions: purified GBA, blue fluorogenic substrate, 40 min
# How it was run: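 Compounds titrated from 0.6 nM upwards against 0.2 nM enzyme in pH 5.9 citric acid/KH2PO4, taurocholate, tween-20; blue fluorogenic substrate 80 uM, 40 min room temperature, stopped and read Ex 365/Em 440 for AC50.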
# [10] = AP1 Signaling Pathway (AID 357; active means well fitted curve in either direction with a large enough effect, not every such curve was filed as active;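 further: ME-180 reporter cells stimulated with EGF at its EC50 level; on the % scale 0 is the no-effect control and ±100 the full control effect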); conditions: ME-180 (cervical carcinoma) AP-1-bla reporter, EGF-induced, beta-lactamase ratio, 5 h; at 7.69 µM (top of the series) unless noted
# How it was run: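 AP-1-bla ME-180 cells, Opti-MEM + 0.5% dialyzed FBS, plated overnight 37 °C. Cpd titration + EC50 EGF, 5 h 37 °C. CCF4 2.5 h RT; ex 405, em 460/530 ratio → %activity, AC50.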
# Androgen receptor (Homo sapiens), sequence (P10275 whole entry, looked up): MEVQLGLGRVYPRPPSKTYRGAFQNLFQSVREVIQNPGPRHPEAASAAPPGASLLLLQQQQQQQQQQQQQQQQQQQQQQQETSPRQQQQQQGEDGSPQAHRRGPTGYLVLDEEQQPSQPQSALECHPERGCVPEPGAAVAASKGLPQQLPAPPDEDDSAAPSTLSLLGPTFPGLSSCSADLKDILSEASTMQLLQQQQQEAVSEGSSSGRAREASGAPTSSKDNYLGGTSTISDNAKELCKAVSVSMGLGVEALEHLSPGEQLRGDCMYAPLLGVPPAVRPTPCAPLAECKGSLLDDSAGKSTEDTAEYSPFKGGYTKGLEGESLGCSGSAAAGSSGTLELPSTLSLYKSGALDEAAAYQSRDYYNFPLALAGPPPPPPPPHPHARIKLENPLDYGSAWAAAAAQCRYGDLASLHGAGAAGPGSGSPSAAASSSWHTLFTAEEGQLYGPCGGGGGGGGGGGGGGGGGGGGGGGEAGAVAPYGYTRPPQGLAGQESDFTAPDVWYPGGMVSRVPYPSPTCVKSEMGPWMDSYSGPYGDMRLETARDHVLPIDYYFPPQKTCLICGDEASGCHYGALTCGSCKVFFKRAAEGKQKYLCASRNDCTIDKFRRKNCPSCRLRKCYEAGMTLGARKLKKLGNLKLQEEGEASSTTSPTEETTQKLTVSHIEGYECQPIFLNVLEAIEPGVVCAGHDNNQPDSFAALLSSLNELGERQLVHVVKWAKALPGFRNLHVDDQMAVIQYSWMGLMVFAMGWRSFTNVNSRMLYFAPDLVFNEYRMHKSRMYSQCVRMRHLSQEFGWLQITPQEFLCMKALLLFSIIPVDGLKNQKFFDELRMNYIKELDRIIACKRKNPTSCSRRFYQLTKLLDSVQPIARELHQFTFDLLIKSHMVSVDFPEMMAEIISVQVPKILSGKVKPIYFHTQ
# Lysosomal acid glucosylceramidase (Homo sapiens), sequence (P04062 whole entry, looked up): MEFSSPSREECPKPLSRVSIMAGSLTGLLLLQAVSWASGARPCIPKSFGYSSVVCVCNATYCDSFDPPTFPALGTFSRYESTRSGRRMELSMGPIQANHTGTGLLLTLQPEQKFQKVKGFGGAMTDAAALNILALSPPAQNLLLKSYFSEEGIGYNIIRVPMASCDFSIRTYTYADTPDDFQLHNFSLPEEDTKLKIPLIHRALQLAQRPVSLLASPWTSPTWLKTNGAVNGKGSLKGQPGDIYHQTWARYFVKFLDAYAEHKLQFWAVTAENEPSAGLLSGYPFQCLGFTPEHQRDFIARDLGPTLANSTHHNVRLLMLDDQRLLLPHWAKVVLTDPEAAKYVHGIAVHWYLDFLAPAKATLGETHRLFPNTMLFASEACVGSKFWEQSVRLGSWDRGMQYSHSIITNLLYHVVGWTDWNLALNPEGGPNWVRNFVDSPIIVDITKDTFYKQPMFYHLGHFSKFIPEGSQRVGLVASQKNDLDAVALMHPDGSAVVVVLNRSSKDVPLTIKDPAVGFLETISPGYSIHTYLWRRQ
# Cytochrome P450 2C9 (Homo sapiens), sequence (P11712 whole entry, looked up): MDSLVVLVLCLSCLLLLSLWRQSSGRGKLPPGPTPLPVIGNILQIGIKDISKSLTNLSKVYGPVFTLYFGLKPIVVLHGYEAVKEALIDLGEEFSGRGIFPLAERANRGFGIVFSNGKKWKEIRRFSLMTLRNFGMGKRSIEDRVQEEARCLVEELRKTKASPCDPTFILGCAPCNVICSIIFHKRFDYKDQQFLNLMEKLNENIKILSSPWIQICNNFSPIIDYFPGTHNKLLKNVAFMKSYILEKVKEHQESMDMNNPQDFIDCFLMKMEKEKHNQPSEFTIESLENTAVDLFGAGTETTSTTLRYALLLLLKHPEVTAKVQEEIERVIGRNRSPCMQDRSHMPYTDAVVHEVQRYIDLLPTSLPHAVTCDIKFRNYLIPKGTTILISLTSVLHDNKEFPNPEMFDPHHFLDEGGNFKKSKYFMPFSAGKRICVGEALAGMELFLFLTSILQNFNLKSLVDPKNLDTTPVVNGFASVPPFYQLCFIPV
# Glucocorticoid receptor (Homo sapiens), sequence (P04150 whole entry, looked up, the tested form may be a part): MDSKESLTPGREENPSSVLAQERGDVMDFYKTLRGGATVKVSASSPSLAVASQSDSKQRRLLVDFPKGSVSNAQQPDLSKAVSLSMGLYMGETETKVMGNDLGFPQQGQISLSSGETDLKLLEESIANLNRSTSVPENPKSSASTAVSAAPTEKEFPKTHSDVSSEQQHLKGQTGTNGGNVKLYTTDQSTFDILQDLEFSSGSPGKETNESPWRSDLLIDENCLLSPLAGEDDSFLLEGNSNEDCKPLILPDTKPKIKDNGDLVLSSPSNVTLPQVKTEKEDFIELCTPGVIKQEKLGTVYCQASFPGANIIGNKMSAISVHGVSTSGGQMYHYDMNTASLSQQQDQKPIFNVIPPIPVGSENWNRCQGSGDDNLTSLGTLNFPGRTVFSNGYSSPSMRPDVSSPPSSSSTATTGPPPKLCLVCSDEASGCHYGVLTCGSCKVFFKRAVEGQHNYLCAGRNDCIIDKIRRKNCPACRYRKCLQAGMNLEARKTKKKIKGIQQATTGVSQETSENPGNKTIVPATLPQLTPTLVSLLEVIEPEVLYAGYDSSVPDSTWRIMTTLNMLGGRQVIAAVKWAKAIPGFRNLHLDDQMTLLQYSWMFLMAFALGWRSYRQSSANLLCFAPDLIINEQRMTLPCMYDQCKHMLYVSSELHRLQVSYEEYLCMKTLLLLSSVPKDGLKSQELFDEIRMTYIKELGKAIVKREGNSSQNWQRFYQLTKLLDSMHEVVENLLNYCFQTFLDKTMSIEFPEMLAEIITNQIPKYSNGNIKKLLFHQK
smiles,measurement,setting,value
O=c1cc(-c2cccc(O)c2)oc2c(O)c(O)ccc12,Potency,[1],> 46 µM (inactive)
same,Potency,[2],1.58 µM (active)
Nc1cccc(-c2csc(NC(=O)CCCCCCC(=O)NO)n2)c1,"parasite growth, % of DMSO control",[3],5.04%
same,"parasite growth remaining, % of DMSO control (lower = more inhibition)",[4],7.08%
same,"parasite growth, % of control (lower = inhibition)",[5],11.6%
same,"growth, % of control",[6],8.11%
O=C(O)c1ccccc1C(c1ccc(O)cc1)c1ccc(O)cc1,activation,[7],7.12% (inactive) and 7.97% (inactive)
same,outcome,[8],inactive
CN1CC[C@H](CN2c3ccccc3Sc3ccccc32)C1,Potency,[9],> 11.4 µM (inactive)
O=C1c2ccccc2C(=O)C1c1ccc2ccccc2n1,"activity change, negative = inhibition",[10],13% [at 17.2 µM] (inactive)
